Results on 25 compounds are retold here after PubChem BioAssay AID1224904 (Broad Institute, 2016).

The test is described as follows: inhibitors of DUX4-driven ZSCAN4 reporter expression, primary screen, 293T cells, Gaussia and Italica luciferase (AID 1224904).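 For activity change, negative = inhibition: 0% = median of neutral control wells and -100% = median of positive control wells.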 Particulars: 293T-iDUX4 ZSCAN4-Gaussia luciferase reporter, 24 h, stronger effect = lower value, concentration not given here; for Gaussia minus Italica difference: measured here: selective DUX4 reporter inhibition.
Setting [1] is: measured here: Italica tet-on control reporter.

Hit rate of the full screen: of about 37,000 compounds, about 290 (0.78%) were called active. Another 10% or so got no clear call; they are omitted.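 Rule for the calls: active = mean inhibition of at least 10% in the main channel, exceeding the control channel by a set limit; inconclusive = inhibition of 10% or more but channel gap under a set limit; inactive = mean inhibition below 10%.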 Many of the other results were omitted from the sample, so actives are more common in it than they were.

As for `CCS(=O)(=O)N1[C@H](CO)[C@@H](c2ccc(C#CC(C)C)cc2)[C@@H]1C#N`, the activity change, negative = inhibition is -1.24% (inactive) and the Gaussia minus Italica difference was -0.33%. Further, the activity change, negative = inhibition under setting [1] stood at -0.906%.
Turning to `CC(C)CC#Cc1ccc([C@@H]2[C@@H](CO)N3C(=O)CN(C(=O)c4cnccn4)C[C@@H]23)cc1`, the activity change, negative = inhibition is -2.25% (inactive) and the Gaussia minus Italica difference is -6.63%. Besides, the activity change, negative = inhibition under setting [1] is 4.38%.
The matching figures for `N#C[C@H]1[C@@H](c2ccc(-c3ccccc3F)cc2)[C@H](CO)N1C(=O)c1ccccn1`: 2.62% (inactive), 0.933% and 1.69%.
Regarding `C[C@H](NC(=O)C[C@@H]1CC[C@@H]2[C@H](COC[C@@H](O)CN2Cc2cc(F)ccc2F)O1)c1ccccc1`, the activity change, negative = inhibition is 0.118% (inactive) and the Gaussia minus Italica difference came out at -1.81%. Also, the activity change, negative = inhibition under setting [1] was 1.93%.
With `CCCNC(=O)N(C)C[C@H]1Oc2ncc(-c3ccc(C(=O)N(C)C)cc3)cc2C(=O)N([C@@H](C)CO)C[C@@H]1C`, the activity change, negative = inhibition was -0.44% (inactive) and the Gaussia minus Italica difference stood at -6.14%. Besides, under setting [1], the activity change, negative = inhibition amounted to 5.7%.
With `O=C1N[C@H](c2ccccc2)COCc2cn(nn2)CC[C@@H]1Cc1ccc(Cl)cc1`, the activity change, negative = inhibition was -6.57% (inactive) and the Gaussia minus Italica difference was 7.94%. Also, the activity change, negative = inhibition under setting [1] is -14.5%.
Consider `CN(C)CC#Cc1ccc([C@@H]2[C@H](CO)N3CCCCN(C(=O)Nc4ccc(F)cc4)C[C@@H]23)cc1`, for which the activity change, negative = inhibition was 15.2% (inactive) and the Gaussia minus Italica difference came out at 10.1%. Moreover, the activity change, negative = inhibition under setting [1] was 5.12%.
With `O=C(C[C@@H]1CC[C@@H]2[C@H](COC[C@H](O)CN2S(=O)(=O)c2ccc(F)cc2)O1)NCc1ccc(Cl)c(Cl)c1`, the activity change, negative = inhibition is -7.18% (inactive) and the Gaussia minus Italica difference amounted to 5.22%. The activity change, negative = inhibition under setting [1] was -12.4%.
For the compound `C[C@@H]1CN([C@@H](C)CO)C(=O)c2c(c3ccccc3n2C)-c2ccccc2CO[C@@H]1CN(C)Cc1cccc(C(=O)O)c1`, the activity change, negative = inhibition was 7.37% (inactive) and the Gaussia minus Italica difference is 2.36%. For the same compound, the activity change, negative = inhibition under setting [1] turned out to be 5%.
For `CCC(=O)N1CC2(C1)CN(Cc1nccs1)[C@@H](CO)c1c2c2ccc(OC)cc2n1C`, the activity change, negative = inhibition was 20% (inactive) and the Gaussia minus Italica difference came to 17.3%. Further, under setting [1], the activity change, negative = inhibition amounted to 2.76%.
As to `CCNC(=O)C[C@@H]1CC[C@@H]2[C@H](COC[C@H](O)CN2S(=O)(=O)c2ccc(Oc3ccccc3)cc2)O1`, the activity change, negative = inhibition was 1.12% (inactive) and the Gaussia minus Italica difference was found to be -1.02%. For the same compound, the activity change, negative = inhibition under setting [1] is 2.14%.
Consider `COc1ccccc1C#Cc1ccc([C@H]2[C@H](CO)N3CCCCN(C(=O)C4CCC4)C[C@@H]23)cc1`, for which the activity change, negative = inhibition was -36.1% (active) and the Gaussia minus Italica difference is -27.4%. The activity change, negative = inhibition under setting [1] was -8.62%.
`CN1c2ccc(Br)cc2[C@@H]2[C@@H](CCN2C(=O)Cc2ccccc2)[C@@H]1CO`: the activity change, negative = inhibition was 6.02% (inactive) and the Gaussia minus Italica difference is 2.29%. Moreover, the activity change, negative = inhibition under setting [1] is 3.73%.
Take `COCC(=O)Nc1ccc2c(c1)C(=O)N(C)[C@@H]1CC[C@@H](CC(=O)NCCCN(C)C)O[C@@H]1CO2`: the activity change, negative = inhibition was -2.75% (inactive) and the Gaussia minus Italica difference was -2.33%. Besides, the activity change, negative = inhibition under setting [1] was -0.412%.
With `CN1C(=O)c2cc(NC(=O)c3cnccn3)ccc2OC[C@@H]2O[C@H](CC(=O)NC3CCC3)CC[C@@H]21`, the activity change, negative = inhibition is 3.24% (inactive) and the Gaussia minus Italica difference came to 3.07%. In addition, under setting [1], the activity change, negative = inhibition amounted to 0.171%.
In the case of `COc1cccc(CNC(=O)[C@@H]2[C@@H](CO)[C@@H]3Cn4c(ccc(-c5ccncc5)c4=O)[C@H]2N3C(C)=O)c1`, the activity change, negative = inhibition is -3.74% (inactive) and the Gaussia minus Italica difference is -0.373%. In addition, the activity change, negative = inhibition under setting [1] was determined as -3.37%.
In the same order, the values of `COc1ccc2c3c(n(C)c2c1)[C@@H](CO)N(C(=O)c1ccccn1)CC31CN(C)C1` are 15.3% (inactive), 8.66% and 6.61%.
As to `CCCNC(=O)Nc1ccc2c(c1)C(=O)N(C)C[C@H](OC)[C@H](C)CN[C@@H](C)CO2`, the activity change, negative = inhibition was 5.48% (inactive) and the Gaussia minus Italica difference was 1.03%. For the same compound, the activity change, negative = inhibition under setting [1] is 4.45%.
For `C[C@H](NC(=O)C[C@@H]1C=C[C@H](NC(=O)CN2CCOCC2)[C@H](CO)O1)c1ccccc1`, the activity change, negative = inhibition was 4.92% (inactive) and the Gaussia minus Italica difference was 3.76%. In addition, under setting [1], the activity change, negative = inhibition was 1.16%.
On to `COc1ccc2c3c([nH]c2c1)[C@@H](CO)N(Cc1cc(F)ccc1F)CC31CN(C(=O)C2CCC2)C1`, for which the activity change, negative = inhibition was -77.2% (active) and the Gaussia minus Italica difference was -33.6%. For the same compound, the activity change, negative = inhibition under setting [1] is -43.6%.
As to `CCC(=O)N(C)C[C@H]1[C@H](c2ccc(-c3ccccc3F)cc2)[C@@H](CO)N1C(C)=O`, the activity change, negative = inhibition was 3.08% (inactive) and the Gaussia minus Italica difference was -4.34%. For the same compound, under setting [1], the activity change, negative = inhibition was 7.42%.
In the case of `O=C(Cc1ccncc1)N1C[C@@H]2N[C@H](C1)C2c1ccc(-c2ccc(F)cc2)cc1` (some centres not stated), the activity change, negative = inhibition was -3.63% (inactive) and the Gaussia minus Italica difference was -4.98%. For the same compound, under setting [1], the activity change, negative = inhibition stood at 1.35%.
Take `COCC(=O)N1[C@H](CNC(=O)c2ccccn2)[C@H](c2ccccc2)[C@@H]1CO`: the activity change, negative = inhibition is -0.865% (inactive) and the Gaussia minus Italica difference was -2.54%. Also, the activity change, negative = inhibition under setting [1] was determined as 1.68%.
For `N#Cc1ccc(-c2ccc(C3[C@@H]4CN(S(=O)(=O)c5ccc(F)cc5)C[C@H]3N4)cc2)cc1` (some centres not stated), the activity change, negative = inhibition was -15.8% (active) and the Gaussia minus Italica difference was -27.5%. For the same compound, under setting [1], the activity change, negative = inhibition is 11.7%.
`C[C@@H]1CN([C@H](C)CO)C(=O)c2c(c3ccccc3n2C)-c2ccccc2CO[C@@H]1CN(C)Cc1ccc(F)cc1`: the activity change, negative = inhibition was -34.5% (active) and the Gaussia minus Italica difference is -25.8%. Besides, the activity change, negative = inhibition under setting [1] is -8.76%.
